Here are results for 78 molecules from the supplement of paper PMC9877034.

Molecules are shown by their SMILES. Counter-ions that a name gives are not always drawn. The full ranking holds about 1,000 compounds; the median of “cFRET/donor change relative to DMSO, normalised to beta-lapachone positive control (supercomplex I-IV assembly)” is about 0.18, and the lowest 2% start at about -1. The full list was thinned out, with the lowest values kept by preference.

The assay deals with C2C12 (NDUFB8-AcGFP / COX8A-DsRed-Monomer FRET reporter). Put plainly: cFRET/donor change relative to DMSO, normalised to beta-lapachone positive control (supercomplex I-IV assembly) (fraction of beta-lapachone effect); higher = more respiratory supercomplex assembly. The conditions noted are these: 40 µM; 24 h. How it is done:
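Cells were treated with 40 uM compound for 24 h and imaged on an IN Cell Analyzer 6000. Corrected FRET was divided by donor signal (cFRET/donor) and measured in two replicate experiments. The score is (mean cFRET/donor of compound - mean DMSO) / (mean beta-lapachone 40 uM - mean DMSO). Compounds flagged for prominent cell death, abnormal morphology or decreased cell number were excluded.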
On to `CN(C)CCCc1cc(C(=O)Nc2ccc(-c3ccncc3)cc2)ccc1O`, for which the cFRET/donor change came out at 0.377.
The molecule `CN(C)CCC(c1ccc(Br)cc1)c1ccccn1` (racemic) [(±)-Brompheniramine maleate] displayed a cFRET/donor change of 0.0175.
Molecule `Cc1cc2c(cc1Cl)N(C(=O)Nc1cccc3ncccc13)CC2` returned a cFRET/donor change of -0.136.
Then `COc1ccc(/C=C/c2nc(NCCCN(C)C)c3ccccc3n2)cc1`, with 0.418; and `CN(C)c1cc2c(Nc3ccc4c(cnn4Cc4ccccc4)c3)ncnc2cn1`, with -7.46.
The same measure for `CC1(C2CCCC2)Cc2cc(OCC(=O)O)c(Cl)c(Cl)c2C1=O` (stereo not drawn): 0.0296.
For the molecule `COc1ccc(CCNc2nc(N3CCc4cc(OC)c(OC)cc4C3)c3cc(OC)c(OC)cc3n2)cc1OC`, the cFRET/donor change was 0.14.
The same measure for `NS(=O)(=O)c1cc2c(cc1Cl)N=CNS2(=O)=O` [Chlorothiazide]: 0.223; for `CCCCc1ncc(/C=C(\Cc2cccs2)C(=O)O)n1Cc1ccc(C(=O)O)cc1` [Eprosartan mesylate]: -0.151.
The molecule `CN(C)c1ccccc1CN1CCCN(Cc2ccccc2N(C)C)C1c1ccncc1` had a cFRET/donor change of 0.598.
The same measure for `N#CC(C#N)=C(N)/C(C#N)=C/c1ccc(O)cc1` [Tyrphostin AG 112]: 0.38.
The molecule `N[C@@H]1[C@H]2CN(c3nc4c(cc3F)c(=O)c(C(=O)O)cn4-c3ccc(F)cc3F)C[C@@H]12` [Trovafloxacin mesylate] yielded a cFRET/donor change of 0.3.
The same measure for `NCCCS(=O)(=O)O` [3-Amino-1-propanesulfonic acid sodium]: -2.05; for `CN(C)c1nc(N)c(C(=O)NC(=N)N)nc1Cl` [5-(N,N-Dimethyl)amiloride hydrochloride]: 0.174; for `OC[C@H]1O[C@@H](n2cnc3c(N[C@H]4CCC[C@@H]4O)ncnc32)[C@H](O)[C@@H]1O`: 0.476.
Take `CC(C(O)c1ccc(O)cc1)N1CCC(Cc2ccccc2)CC1` (stereo not drawn) [Ifenprodil tartrate]: the cFRET/donor change worked out at 0.529.
The same measure for `CCN(CC)CCCCNc1ncc2cc(-c3c(Cl)cccc3Cl)c(NC(=O)NC(C)(C)C)nc2n1`: 0.403.
Then `CN1[C@@H]2CC[C@H]1C[C@@H](OC(c1ccccc1)c1ccccc1)C2` [Benztropine mesylate], with 0.586; and `COC(=O)C1=C(C)NC(C)=C(C(=O)OC2CCCN(Cc3ccccc3)C2)C1c1cccc([N+](=O)[O-])c1` (stereo not drawn) [Benidipine hydrochloride], with 0.367.
Then `O=C(CCCCCN1CCN(c2ccccc2-c2ccccc2)CC1)NC1CCCc2ccccc21` (stereo not drawn) [LP 12 hydrochloride hydrate], with 1.51.
`CS(=O)(=O)c1cccc(CNc2nc(Nc3ccc4c(c3)CCC(=O)N4)ncc2C(F)(F)F)c1` came in with a cFRET/donor change of 2.
In the case of `CC(C)c1c(C(=O)Nc2ccccc2)c(-c2ccccc2)c(-c2ccc(F)cc2)n1CC[C@@H](O)C[C@@H](O)CC(=O)O` [Atorvastatin calcium salt trihydrate], the cFRET/donor change is -0.0539.
Take `O=C(c1ccc(OCCCc2c[nH]cn2)cc1)C1CC1` [Ciproxifan hydrochloride]: the cFRET/donor change is 0.224.
In turn, `CCCCN(CC)c1nc(C)nc2c1c(C)cn2-c1c(C)cc(C)cc1C` had a cFRET/donor change of 0.353.
The same measure for `Cc1ccc(S(=O)(=O)/C=C/C#N)cc1`: 0.324; for `CN1CCc2cc(Cl)c(O)cc2[C@@H](c2ccccc2)C1`: 0.549.
Then `O=C1OC(=O)[C@H]2[C@@H]1[C@@H]1CC[C@H]2O1` [Norcantharidin], with 0.251; and `Cc1cc2c(cc1Cl)N(C(=O)Nc1ccc(Oc3cccnc3C)nc1)CC2`, with -1.37.
The same measure for `O=C(CCSCc1ccco1)NNC(=O)N1Cc2ccccc2Oc2ccc(Cl)cc21`: 0.36.
For `NCCCCN` [Putrescine dihydrochloride], the cFRET/donor change is 0.0353.
Molecule `c1cnc2cc3c(cc2n1)[C@@H]1CNC[C@H]3C1` [Varenicline tartrate] displayed a cFRET/donor change of 0.22.
`Cn1c(=O)c2[nH]c(C3CCCC3)nc2n(C)c1=O` [8-Cyclopentyl-1,3-dimethylxanthine]: the cFRET/donor change is 0.158.
The same measure for `CC(C)[N+]1(C)[C@@H]2CC[C@H]1C[C@@H](OC(=O)C(CO)c1ccccc1)C2` (stereo partly drawn) [Ipratropium bromide]: 0.299.
Then `COc1ccc(C2(O)OC(=O)C(c3ccc4c(c3)OCO4)=C2Cc2cc(OC)c(OC)c(OC)c2)cc1` (stereo not drawn), with 0.173.
The molecule `O=c1c(O)c(-c2ccc(O)cc2O)oc2cc(O)cc(O)c12` [Morin] gave a cFRET/donor change of -3.25.
Then `Clc1ccc(C(c2ccccc2Cl)C(Cl)Cl)cc1` (stereo not drawn) [1-(2-Chlorophenyl)-1-(4-chlorophenyl)-2,2-dichloroethane], with 0.237; and `OC[C@H]1O[C@H]([S-])[C@H](O)[C@@H](O)[C@@H]1O.[Au+]` [Aurothioglucose], with -0.0527; and `CN1Cc2c(N)cccc2C(c2ccccc2)C1` (stereo not drawn) [Nomifensine maleate], with -0.996.
Then `O=C1CCC(c2ccc(-n3ccnc3)cc2)=NN1` [Imazodan], with 0.0699; and `Cc1nc(C#Cc2cccnc2)cs1` [MTEP hydrochloride], with 0.691.
Consider `CCOC(=O)[C@H](CCc1ccccc1)N[C@@H](C)C(=O)N1[C@H](C(=O)O)C[C@H]2CCCC[C@@H]21` [Trandolapril], for which the cFRET/donor change is -0.23.
Then `CNC(=O)[C@H]1O[C@@H](n2cnc3c(NCc4ccc(N)cc4)ncnc32)[C@H](O)[C@@H]1O`, with 0.125; and `CC[C@H]1OC(=O)[C@H](C)[C@@H](O[C@H]2C[C@@](C)(OC)[C@@H](O)[C@H](C)O2)[C@H](C)[C@@H](O[C@@H]2O[C@H](C)C[C@H](NC)[C@H]2O)[C@](C)(O)C[C@@H](C)CN(C)[C@H](C)[C@@H](O)[C@]1(C)O`, with 0.325.
Then `O=c1ccc2ccc(O)c(O)c2o1` [Daphnetin], with 0.438; and `CN1[C@@H]2CC[C@H]1C[C@@H](OC(=O)C(O)c1ccccc1)C2` (mixture of isomers) [DL-Homatropine hydrobromide], with 0.0655.
The same measure for `CN1CCC[C@@H]1Cc1c[nH]c2ccc(CCS(=O)(=O)c3ccccc3)cc12` [Eletriptan hydrobromide]: 0.314; for `C[N+](C)(C)CCO.[Br-]` [Choline bromide]: 0.313.
`O=C1c2ccccc2C(=O)c2c(NCCc3ccc(O)cc3)ccc(NCCc3ccc(O)cc3)c21` gave a cFRET/donor change of -1.29.
Then `O=C(O)COCCN1CCN(C(c2ccccc2)c2ccc(Cl)cc2)CC1` (stereo not drawn) [Cetirizine dihydrochloride], with 0.511; and `CO[C@H]1O[C@@H]2O[C@@]3(C)CC[C@H]4[C@H](C)CC[C@@H]([C@H]1C)[C@@]24OO3` [Artemether], with 0.954.
The same measure for `c1ccc2c(c1)CC(N1CCN(c3cccc4c3OCCO4)CC1)C2`: 0.201; for `O=C1c2c(O)cc(O)cc2O[C@H](c2ccc(O)c(O)c2)[C@H]1O` (racemic) [(±)-Taxifolin]: 0.226; for `NCC(O)c1ccc(O)c(O)c1` (racemic) [(±)-Norepinephrine (+)bitartrate]: -0.03.
Then `O=c1ccc2c(OCCCCc3ccccc3)c3ccoc3cc2o1` [Psora-4], with 0.396.
With `C[C@@H](c1ncncc1F)[C@](O)(Cn1cncn1)c1ccc(F)cc1F` [Voriconazole], the cFRET/donor change is 0.181.
`OC(CCN1CCCCC1)(c1ccccc1)C1CC2C=CC1C2` (stereo not drawn) [Biperiden hydrochloride]: the cFRET/donor change was 0.472.
The molecule `CS(=O)(=O)c1ccc(-n2nc(C(F)(F)F)cc2-c2ccc(F)cc2)cc1` had a cFRET/donor change of 0.187.
The same measure for `OCCN1CCN(CCCN2c3ccccc3Sc3ccc(Cl)cc32)CC1` [Perphenazine]: 0.48.
As to `N=c1ccn2c(n1)O[C@H]1[C@H](O)[C@@H](CO)O[C@H]12` [Ancitabine hydrochloride], the cFRET/donor change stood at -0.0397.
Then `CN(C)CCC(c1ccc(Br)cc1)c1ccccn1` (single isomer, unassigned; (+)) [(+)-Brompheniramine maleate], with 0.114; and `CCN(CC)C(C)CN1c2ccccc2Sc2ccccc21` (stereo not drawn) [Ethopropazine hydrochloride], with -0.00468; and `CCCOc1ccccc1-c1nc2[nH]nnc2c(=O)[nH]1` [Zaprinast], with 0.225.
`COc1cc(OC)c(C=C2C(=O)Nc3ccccc32)c(OC)c1` returned a cFRET/donor change of 0.382.
Turning to `O=c1cc(-c2ccccc2)oc2c(O)c(O)ccc12` [7,8-Dihydroxyflavone hydrate], the cFRET/donor change stood at -0.0745.
The same measure for `CC(C)(C)NC(=O)[C@@H]1CN(Cc2cccnc2)CCN1C[C@@H](O)C[C@@H](Cc1ccccc1)C(=O)N[C@H]1c2ccccc2C[C@H]1O` [Indinavir sulfate salt hydrate]: 0.0944; for `COc1ccc(CCn2nnnc2C2(c3ccc(C)cc3)CC2)cc1` [Mephetyl tetrazole]: 0.388; for `COc1cccc(OC)c1-c1cc(C(=O)NC2(C(=O)O)C3CC4CC(C3)CC2C4)nn1-c1ccc(C(=O)N(C)CCCN(C)C)cc1C(C)C` (stereo not drawn): 0.153.
Then `O=C(O)c1cc(=O)c2ccccc2[nH]1` [Kynurenic acid], with -0.161; and `CCN(c1nc(N)c(C(=O)NC(=N)N)nc1Cl)C(C)C` [5-(N-Ethyl-N-isopropyl)amiloride], with -1.88; and `Cc1cc(Nc2ncc3cc(-c4c(Cl)cccc4Cl)c(=O)n(C)c3n2)ccc1F`, with -0.253.
Then `CCN1CCCC1CNC(=O)c1cc(S(N)(=O)=O)ccc1OC` (single isomer, unassigned; (-)) [(-)-Sulpiride], with 0.312; and `CC[C@@]1(O)C(=O)OCc2c1cc1n(c2=O)Cc2cc3c(CN(C)C)c(O)ccc3nc2-1` [Topotecan hydrochloride hydrate], with -3.92; and `C=C(c1ccc(C(=O)O)cc1)c1cc2c(cc1C)C(C)(C)CCC2(C)C` [Bexarotene], with 0.499.
For the molecule `NCCC[C@](N)(C(=O)O)C(F)F` (racemic) [DL-alpha-Difluoromethylornithine hydrochloride], the cFRET/donor change was determined as 0.232.
In the case of `NC(=S)c1ccc[n+]([C@@H]2O[C@@H](COP(=O)([O-])OP(=O)(O)OC[C@H]3O[C@@H](n4cnc5c(N)ncnc54)C(OP(=O)(O)O)[C@H]3O)C(O)C2O)c1` (stereo partly drawn) [Thio-NADP sodium], the cFRET/donor change is -0.317.
The molecule `CC(C)[C@H](N)C(=O)OCC(CO)OCn1cnc2c(=O)[nH]c(N)nc21` (stereo partly drawn) [Valganciclovir hydrochloride hydrate] yielded a cFRET/donor change of -0.064.
`O=C(O)CCc1ccc(NCc2cccc(Oc3ccccc3)c2)cc1`: the cFRET/donor change stood at -0.4.
Then `O=c1[nH]c(=O)n(C2CCCO2)cc1F` (stereo not drawn) [Tegafur], with 0.268.
